The results in this text go back to PubChem BioAssay (Tox21).

Results filed as inconclusive are left out. Where a call stands in place of a potency, no number is given. Activity calls are given as the source filed them. The call rests on the fitted dose curve.
Potency means the concentration at half of the fitted maximal effect.

Chain of Acetylcholinesterase (Homo sapiens) (P22303 whole entry, looked up): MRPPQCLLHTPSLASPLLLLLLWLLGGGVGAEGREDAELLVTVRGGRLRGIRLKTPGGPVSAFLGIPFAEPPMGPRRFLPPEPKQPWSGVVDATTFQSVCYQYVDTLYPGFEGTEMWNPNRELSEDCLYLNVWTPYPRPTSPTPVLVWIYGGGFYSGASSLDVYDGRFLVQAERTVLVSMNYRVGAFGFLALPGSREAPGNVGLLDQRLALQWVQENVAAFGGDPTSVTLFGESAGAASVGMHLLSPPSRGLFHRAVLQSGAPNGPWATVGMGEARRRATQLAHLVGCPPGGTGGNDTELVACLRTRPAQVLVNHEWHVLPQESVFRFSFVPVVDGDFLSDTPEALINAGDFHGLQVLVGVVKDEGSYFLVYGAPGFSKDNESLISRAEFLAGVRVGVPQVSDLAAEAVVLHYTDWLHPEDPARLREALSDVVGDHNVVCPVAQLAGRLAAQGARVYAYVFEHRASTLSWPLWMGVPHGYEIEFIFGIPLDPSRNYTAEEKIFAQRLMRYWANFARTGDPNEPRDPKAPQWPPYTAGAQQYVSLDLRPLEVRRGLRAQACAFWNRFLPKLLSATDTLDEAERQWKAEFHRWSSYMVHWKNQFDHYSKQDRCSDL

One test addresses Acetylcholinesterase (Homo sapiens) (UniProt P22303). Kind of test: Acetylcholinesterase (AChE) small molecule antagonists: colormetric cell-based qHTS assay (AID 1347395). Further: nearly all actives have a fitted effect of over 30% in size. The note with it: SH-SY5Y cells AChE activity, colorimetric (Ellman); series mostly up to 115 µM. In short, it runs like this: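 Colorimetric readout: DTNB quantifies thiocholine from acetylthiocholine hydrolysed by endogenous AChE of SH-SY5Y cells (2,000/well, plated overnight). Compound pretreatment 30 min, substrate incubation 90 min, both 37 C.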
For orientation: qHTS replaces the single test concentration by a dilution series.
Regarding `CC(C)NCC(O)c1ccc2ccccc2c1` (stereo not given), the Potency entry is “inactive”.

In the case of `CC(C)CCCO`, the Potency result is “inactive”.

With `C[C@@H](O)[C@H]1C(=O)N2C(C(=O)O)=C(S[C@@H]3CN[C@H](CNS(N)(=O)=O)C3)[C@H](C)[C@H]12`, the Potency entry is “inactive”.

Consider `Nc1ccc(N=Nc2ccccc2)c(N)c1`, for which the Potency entry was “inactive”.

`Oc1cc2c(cc1O)[C@H]1c3ccc(O)c(O)c3OC[C@@]1(O)C2`: the Potency entry is “inactive”.

As to `CO[C@@H]1[C@@H](O[C@@H]2O[C@H](C)[C@@H](O[C@H]3C[C@@](C)(O)[C@@H](O)[C@H](C)O3)[C@H](N(C)C)[C@H]2O)[C@@H](CC=O)C[C@@H](C)[C@@H](O[C@@H]2CC[C@H](N(C)C)[C@@H](C)O2)/C=C/C=C/C[C@@H](C)OC(=O)C[C@H]1OC(C)=O`, the Potency entry was “inactive”.

For `CC1=C(/C=C/C(C)=C/C=C/C(C)=C/C=O)C(C)(C)CCC1`, the Potency result is “inactive”.

Consider `O=C(CCN1CCN2CCCC2C1)N1c2ccccc2Sc2ccc(Cl)cc21` (stereo not given), for which the activity, negative = inhibition was 0% [at 23.6 µM] (inactive).

`OCCCS`: the Potency entry is “inactive”.

`CC(=O)N[C@@H](CC(C)C)C(=O)O`: the Potency entry was “inactive”.

Consider `O=C(Nc1cccc2c(=O)cc(-c3nn[nH]n3)oc12)c1ccc(OCCCCc2ccccc2)cc1`, for which the Potency result was “inactive”.

For `CCCCCCCCCCCCCCCCCC[N+](C)(C)C`, the Potency result was “inactive”.

For `CCOc1ccc(C(=O)OCCN(CC)CC)cc1`, the Potency entry was “inactive”.

Turning to `O=C(CCN1CCC(c2ccccc2)C1)c1ccc2c(c1)OCCO2` (stereo not given), the Potency was 30.9 µM (active).

As to `Cc1c(I)c(=O)n(-c2ccccc2)n1C`, the Potency result was “inactive”.

Take `Cc1ccc(C(=O)C(=O)O)cc1C`: the Potency result was “inactive”.

For `CCCOc1ccc2c(c1)CC[C@@H]1[C@@H]2CC[C@]2(C)C(OC)CC[C@@H]12` (stereo not given in full), the Potency entry was “inactive”.

Take `CC1(C)S[C@@H]2[C@H](NC(=O)C(c3ccccc3)S(=O)(=O)O)C(=O)N2[C@H]1C(=O)O` (stereo not given in full): the Potency entry was “inactive”.

Regarding `O=C1NC(=O)c2cccc3cccc1c23`, the Potency was 39.9 µM (active).

For `CCC(=O)Oc1ccc2c(c1)CC[C@@H]1[C@@H]2CC[C@@]2(C)[C@H]1C[C@@H](OC(=O)CC)[C@@H]2OC(=O)CC`, the Potency entry is “inactive”.

Regarding `CCN(CC)C(=O)c1cc(S(=O)(=O)Cc2ccccc2)c(N2CCC(c3ccccc3)CC2)cc1N(CC)CCN(C)C`, the Potency result is “inactive”.

Regarding `CN(C)CCN(Cc1ccccc1)c1ccccn1`, the Potency result is “inactive”.

As for `CCCCN(CCCC)CC(O)c1cc(Cl)cc2c1-c1ccc(Cl)cc1/C2=C/c1ccc(Cl)cc1` (stereo not given), the Potency result was “inactive”.

As to `N=C(N)c1ccc2cc(OC(=O)c3ccc(N=C(N)N)cc3)ccc2c1`, the Potency is 27.5 µM (active).

Take `C=COCCOCCOCCOC=C`: the Potency entry is “inactive”.

Take `Cc1ccc(-c2ncc(Cl)cc2-c2ccc(S(C)(=O)=O)cc2)cn1`: the Potency is 27.5 µM (active).

Regarding `CCO[C@@H]1O[C@H](C(COCc2ccccc2)OCc2ccccc2)[C@H](OCc2ccccc2)[C@H]1O` (stereo not given in full), the Potency result is “inactive”.

In the case of `CNC(=O)c1ccccc1Sc1ccc2c(/C=C/c3ccccn3)n[nH]c2c1`, the Potency entry is “inactive”.

On to `O=S(=O)(O)SSS(=O)(=O)O`, for which the Potency is 71 µM (active).

As for `CN(Cc1cc(Br)cc(Br)c1N)C1CCCCC1`, the Potency entry was “inactive”.

With `COc1ccc2cc(C=O)ccc2c1`, the Potency result is “inactive”.

Turning to `NC1[C@H]2CN(c3nc4c(cc3F)c(=O)c(C(=O)O)cn4-c3ccc(F)cc3F)C[C@@H]12` (stereo not given in full), the molecule was called inactive.

In the case of `CCCCCCCCCCCCCCN(CCO)CCO`, the Potency entry was “inactive”.

For the molecule `OCc1c[nH]c2ccccc12`, the Potency result was “inactive”.

With `CN(C)[C@@H](CCOc1cccc2ccccc12)c1ccccc1`, the Potency result is “inactive”.

In the case of `O=C(Cl)c1cc(C(=O)Cl)cc(C(=O)Cl)c1`, the Potency entry is “inactive”.

With `CN(C)CC[C@@H](c1ccc(Br)cc1)c1ccccn1`, the Potency entry was “inactive”.

As for `CC(=O)Nc1cc(S(=O)(=O)O)cc2cc(S(=O)(=O)O)c(N=Nc3ccccc3)c(O)c12`, the Potency entry was “inactive”.

For the molecule `NCc1cccc(C2CCN(C(=O)c3ccc(C#Cc4ccccc4F)o3)CC2)c1`, the Potency result was “inactive”.

With `CS(=O)(=O)c1ccc(-c2cn3ccccc3n2)cc1`, the Potency result was “inactive”.

The next test shares this target. Description: Acetylcholinesterase (AChE) small molecule antagonists: enzyme-based qHTS assay (AID 1347397). Further: nearly all actives have a fitted effect of over 55% in size. The note with it: Potency: AChE enzyme activity inhibition; outcome: AChE enzyme activity inhibition; series mostly up to 115 µM. In short, it runs like this: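 rhAChE 50 mU/mL (dispensed) + cpd or DMSO, 30 min RT; add DTNB/acetylthiocholine cocktail, 10 min RT; colorimetric thiocholine readout. qHTS, 1536-well format.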
Regarding `CC(C)NCC(O)c1ccc2ccccc2c1` (stereo not given), the Potency result is “inactive”.

With `CC(C)CCCO`, the Potency result was “inactive”.

For the molecule `C[C@@H](O)[C@H]1C(=O)N2C(C(=O)O)=C(S[C@@H]3CN[C@H](CNS(N)(=O)=O)C3)[C@H](C)[C@H]12`, the Potency entry is “inactive”.

With `Nc1ccc(N=Nc2ccccc2)c(N)c1`, the Potency result was “inactive”.

For `Oc1cc2c(cc1O)[C@H]1c3ccc(O)c(O)c3OC[C@@]1(O)C2`, the Potency result is “inactive”.

Regarding `CO[C@@H]1[C@@H](O[C@@H]2O[C@H](C)[C@@H](O[C@H]3C[C@@](C)(O)[C@@H](O)[C@H](C)O3)[C@H](N(C)C)[C@H]2O)[C@@H](CC=O)C[C@@H](C)[C@@H](O[C@@H]2CC[C@H](N(C)C)[C@@H](C)O2)/C=C/C=C/C[C@@H](C)OC(=O)C[C@H]1OC(C)=O`, the Potency entry was “inactive”.

For `CC1=C(/C=C/C(C)=C/C=C/C(C)=C/C=O)C(C)(C)CCC1`, the Potency result was “inactive”.

In the case of `O=C(CCN1CCN2CCCC2C1)N1c2ccccc2Sc2ccc(Cl)cc21` (stereo not given), the activity change, negative = inhibition was 0.831% [at 23.6 µM] (inactive).

Turning to `OCCCS`, the Potency entry was “inactive”.

In the case of `CC(=O)N[C@@H](CC(C)C)C(=O)O`, the Potency result is “inactive”.

As to `O=C(Nc1cccc2c(=O)cc(-c3nn[nH]n3)oc12)c1ccc(OCCCCc2ccccc2)cc1`, the Potency is 27.5 µM (active).

For the molecule `CCCCCCCCCCCCCCCCCC[N+](C)(C)C`, the Potency is 63.5 µM (active).

For `CCOc1ccc(C(=O)OCCN(CC)CC)cc1`, the Potency entry is “inactive”.

`O=C(CCN1CCC(c2ccccc2)C1)c1ccc2c(c1)OCCO2` (stereo not given): the Potency entry is “inactive”.

Regarding `Cc1c(I)c(=O)n(-c2ccccc2)n1C`, the Potency entry was “inactive”.

Take `Cc1ccc(C(=O)C(=O)O)cc1C`: the Potency result is “inactive”.

For `CCCOc1ccc2c(c1)CC[C@@H]1[C@@H]2CC[C@]2(C)C(OC)CC[C@@H]12` (stereo not given in full), the Potency result was “inactive”.

With `CC1(C)S[C@@H]2[C@H](NC(=O)C(c3ccccc3)S(=O)(=O)O)C(=O)N2[C@H]1C(=O)O` (stereo not given in full), the Potency entry is “inactive”.

For the molecule `O=C1NC(=O)c2cccc3cccc1c23`, the Potency result was “inactive”.

`CCC(=O)Oc1ccc2c(c1)CC[C@@H]1[C@@H]2CC[C@@]2(C)[C@H]1C[C@@H](OC(=O)CC)[C@@H]2OC(=O)CC`: the Potency entry is “inactive”.

For the molecule `CCN(CC)C(=O)c1cc(S(=O)(=O)Cc2ccccc2)c(N2CCC(c3ccccc3)CC2)cc1N(CC)CCN(C)C`, the Potency entry was “inactive”.

Turning to `CN(C)CCN(Cc1ccccc1)c1ccccn1`, the Potency result was “inactive”.

For `CCCCN(CCCC)CC(O)c1cc(Cl)cc2c1-c1ccc(Cl)cc1/C2=C/c1ccc(Cl)cc1` (stereo not given), the Potency entry was “inactive”.

Take `N=C(N)c1ccc2cc(OC(=O)c3ccc(N=C(N)N)cc3)ccc2c1`: the molecule was classed as inactive.

Turning to `C=COCCOCCOCCOC=C`, the Potency result is “inactive”.

Take `Cc1ccc(-c2ncc(Cl)cc2-c2ccc(S(C)(=O)=O)cc2)cn1`: the Potency result is “inactive”.

For the molecule `CCO[C@@H]1O[C@H](C(COCc2ccccc2)OCc2ccccc2)[C@H](OCc2ccccc2)[C@H]1O` (stereo not given in full), the Potency entry is “inactive”.

`CNC(=O)c1ccccc1Sc1ccc2c(/C=C/c3ccccn3)n[nH]c2c1`: the Potency result was “inactive”.

For `O=S(=O)(O)SSS(=O)(=O)O`, the Potency was 71 µM (active).

For `CN(Cc1cc(Br)cc(Br)c1N)C1CCCCC1`, the Potency result was “inactive”.

With `COc1ccc2cc(C=O)ccc2c1`, the Potency entry was “inactive”.

As for `NC1[C@H]2CN(c3nc4c(cc3F)c(=O)c(C(=O)O)cn4-c3ccc(F)cc3F)C[C@@H]12` (stereo not given in full), the outcome was inactive.

Consider `CCCCCCCCCCCCCCN(CCO)CCO`, for which the Potency entry is “inactive”.

In the case of `OCc1c[nH]c2ccccc12`, the Potency result is “inactive”.

Consider `CN(C)[C@@H](CCOc1cccc2ccccc12)c1ccccc1`, for which the Potency entry is “inactive”.

For the molecule `O=C(Cl)c1cc(C(=O)Cl)cc(C(=O)Cl)c1`, the Potency result was “inactive”.

As for `CN(C)CC[C@@H](c1ccc(Br)cc1)c1ccccn1`, the Potency entry was “inactive”.

Regarding `CC(=O)Nc1cc(S(=O)(=O)O)cc2cc(S(=O)(=O)O)c(N=Nc3ccccc3)c(O)c12`, the Potency result was “inactive”.

Consider `NCc1cccc(C2CCN(C(=O)c3ccc(C#Cc4ccccc4F)o3)CC2)c1`, for which the Potency was 79.6 µM (active).

For `CS(=O)(=O)c1ccc(-c2cn3ccccc3n2)cc1`, the Potency result is “inactive”.
